The results in this text go back to PubChem BioAssay (NCATS).

Experiment [1] concerns the target Glucocorticoid receptor (Homo sapiens) (UniProt P04150). Nature of the experiment: qHTS assay for small molecule agonists of glucocorticoid receptor signaling (AID 588532; active = well fitted curve in the direction sought with a large enough effect in the signal ratio, with a control signal flat; the % refers to the signal ratio;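 note: 100% = dexamethasone at 0.1 µM and 0% = DMSO only wells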). To be noted: HeLa MMTV-bla, beta-lactamase ratio, agonist, 18 h; activation: stronger effect = higher value, percent of dexamethasone control, DMSO zero. The gist of the method: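 Quantitative HTS using CellSensor MMTV-bla HeLa cells in charcoal/dextran-treated serum; compounds tested up to 92 uM. After 18 h at 37 C, CCF4 dye reported reporter induction.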

Experiment [2] has the same target. The experiment in a line: qHTS assay for small molecule antagonists of glucocorticoid receptor signaling (AID 588533; active = well fitted inhibition curve with a large enough effect in the signal ratio, with a control signal flat, not every such curve was filed as active; the % refers to the signal ratio;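 note: cells stimulated with 2 nM dexamethasone as agonist; % is set by controls: 0 for no effect and ±100 for the full control effect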). The gist of the method:
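Antagonist-mode qHTS: compound titrations added to GRE-bla HeLa cells, then dexamethasone 2 nM final; 18 h, 37 C. CCF4 FRET fluorescence normalized to dexamethasone and DMSO; IC50 from Hill fit.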

The target of experiment [3] is Peroxisome proliferator-activated receptor delta (Homo sapiens) (UniProt Q03181). Nature of the experiment: qHTS assay for small molecule agonists of peroxisome proliferator-activated receptor delta signaling (AID 588534).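 Note: 0% = DMSO basal wells and 100% = positive control agonist at 10 µM.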 The gist of the method: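 Reporter cells were plated and held 5 hrs at 37 C before compounds were added. After 18 hrs at 37 C, CCF4 dye was loaded for 2 hrs at RT and fluorescence measured.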
Chain of Peroxisome proliferator-activated receptor delta (Homo sapiens) (Q03181 whole entry, looked up): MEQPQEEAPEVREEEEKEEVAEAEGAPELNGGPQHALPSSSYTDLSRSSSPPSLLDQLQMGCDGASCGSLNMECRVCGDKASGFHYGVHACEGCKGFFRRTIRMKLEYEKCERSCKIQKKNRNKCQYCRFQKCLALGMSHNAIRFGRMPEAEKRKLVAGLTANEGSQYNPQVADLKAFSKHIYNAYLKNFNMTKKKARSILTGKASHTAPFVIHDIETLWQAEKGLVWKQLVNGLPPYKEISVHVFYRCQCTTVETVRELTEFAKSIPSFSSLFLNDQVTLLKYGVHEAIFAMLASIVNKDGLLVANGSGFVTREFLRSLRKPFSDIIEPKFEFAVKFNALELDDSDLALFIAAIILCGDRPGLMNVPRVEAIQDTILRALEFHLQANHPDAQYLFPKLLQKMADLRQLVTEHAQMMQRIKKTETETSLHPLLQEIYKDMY

For experiment [4], the target named is Vitamin D3 receptor (Homo sapiens) (UniProt P11473). Nature of the experiment: qHTS assay for small molecule antagonists of vitamin D receptor signaling (AID 588541).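 Note: receptor activated by calcitriol during compound treatment; series mostly up to about 77 µM; % is set by controls: 0 for no effect and ±100 for the full control effect.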 The method in brief:
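Antagonist-mode beta-lactamase reporter assay: HEK293T VDR-UAS-bla cells were exposed to titrated compound alongside 1-alpha,25-dihydroxyvitamin D3 at 3 nM final for 16 h. Values were normalized to the 50 nM agonist control and DMSO basal, with IC50 and efficacy from Hill equation fits.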

The target is the same in experiment [5]. The experiment in a line: qHTS assay for small molecule agonists of vitamin D receptor signaling (AID 588543).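 Note: 0% = DMSO basal and 100% = reference agonist control.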 The gist of the method:
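qHTS in agonist mode: compound titrations stimulate a VDR-driven β-lactamase reporter in HEK293T cells over 16 h at 37 °C. Response normalized to 50 nM 1α,25-dihydroxyvitamin D3 = 100%, DMSO = 0%; Hill fitting gives EC50 and maximal response.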

Experiment [6] in a line: qHTS assay for small molecule agonists of retinoid X receptor alpha signaling (AID 588544).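 For activation: 0% = DMSO basal wells and 100% = reference agonist.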 The conditions noted are these: HEK293T RXRa-UAS-bla, beta-lactamase reporter, 18 h; 530 nm emission.
Experiment [7] deals with Retinoic acid receptor RXR-alpha (Homo sapiens) (UniProt P19793). The experiment is described as above.
Chain of Retinoic acid receptor RXR-alpha (Homo sapiens) (P19793 whole entry, looked up): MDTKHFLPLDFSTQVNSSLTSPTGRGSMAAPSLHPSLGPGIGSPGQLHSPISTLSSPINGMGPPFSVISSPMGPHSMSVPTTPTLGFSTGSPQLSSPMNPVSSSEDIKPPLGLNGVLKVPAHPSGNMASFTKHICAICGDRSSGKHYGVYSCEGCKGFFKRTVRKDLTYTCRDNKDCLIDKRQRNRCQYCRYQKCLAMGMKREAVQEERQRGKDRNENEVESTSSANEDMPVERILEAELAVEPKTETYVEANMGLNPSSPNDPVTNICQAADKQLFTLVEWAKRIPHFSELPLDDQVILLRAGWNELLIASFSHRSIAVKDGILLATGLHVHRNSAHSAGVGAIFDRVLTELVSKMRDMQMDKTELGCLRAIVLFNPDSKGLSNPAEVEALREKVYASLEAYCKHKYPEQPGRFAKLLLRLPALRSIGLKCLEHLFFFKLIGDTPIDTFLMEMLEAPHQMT
Experiment [8] concerns the target Thyroid hormone receptor beta (Homo sapiens) (UniProt P10828). Nature of the experiment: qHTS assay for small molecule agonists of thyroid hormone receptor beta signaling (AID 588545). The method in brief: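 In this cell-based screen, titrated compounds act on HEK 293 cells held in medium with 2% charcoal/dextran FBS, NEAA and pyruvate for 18 hrs at 37 C. Responses are expressed relative to T3 (10 nM) as 100% and basal DMSO as 0%.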

Experiment [9] is described as follows: qHTS assay for small molecule antagonists of retinoid X receptor alpha signaling (AID 588546; active = well fitted inhibition curve with a large enough effect in the signal ratio, with a control signal flat, not every such curve was filed as active; the % refers to the signal ratio;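 note: cells stimulated with 9-cis-retinoic acid as agonist; % is set by controls: 0 for no effect and ±100 for the full control effect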). The conditions noted are these: HEK293T RXRa-UAS-bla, beta-lactamase ratio, antagonist mode; measured here: W530 green channel, cytotoxicity proxy. The method in brief: (§1)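 Beta-lactamase reporter inhibition, read as CCF4 fluorescence ratio (ex 405, em 460/530 nm) after 2 h at RT. HEK293T UAS-bla cells, 2500/well, were stimulated with 9-cis-RA at 500 or 100 nM final alongside test compound for 18 h at 37 C.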

Experiment [10] addresses Retinoic acid receptor RXR-alpha (Homo sapiens) (UniProt P19793). Described as above. The conditions noted are these: HEK293T RXRa-UAS-bla, beta-lactamase ratio, antagonist mode. The gist of the method: as §1
In experiment [11] the target is Thyroid hormone receptor beta (Homo sapiens) (UniProt P10828). Nature of the experiment: qHTS assay for small molecule antagonists of thyroid hormone receptor beta signaling (AID 588547; active = well fitted inhibition curve with a large enough effect in the signal ratio, with a control signal flat, not every such curve was filed as active; the % refers to the signal ratio;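 note: cells stimulated with 0.4 nM T3 agonist during compound exposure; series mostly up to about 77 µM; % is set by controls: 0 for no effect and ±100 for the full control effect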). To be noted: TR-UAS-bla HEK293, beta-lactamase ratio, antagonist mode, 18 h. The method in brief:
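Inhibition of T3-driven (0.4nM final) beta-lactamase reporter activity was measured over 0.59 nM to 92 uM compound after 18 h at 37 C. The cells were GripTite HEK293 TR-UAS-bla in charcoal/dextran-stripped serum, with CCF4 ratio read-out and IC50 from Hill fits.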

The nature of experiment [12]: qHTS assay for small molecule activators of the p53 signaling pathway (AID 651743; active = well fitted activation curve with a large enough effect in the signal ratio, not every such curve was filed as active; the % refers to the signal ratio; note: series mostly up to about 92 µM; % of control where 0% means no effect). To be noted: HCT-116 p53RE-bla, beta-lactamase FRET ratio, 16 h; activation: stronger effect = higher value. The method in brief: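 Screen for p53 pathway agonists uses stably transfected p53RE-bla HCT-116 cells, 4,000 per well, treated 16 h at 37 C with compounds in DMSO.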
Experiment [13] can be described thus: qHTS assay for small molecule activators of the nuclear factor-kappa B (NF-kB) signaling pathway (AID 651749; active = well fitted activation curve with a large enough effect in the signal ratio; the % refers to the signal ratio; note: series mostly up to about 77 µM; % of control where 0% means no effect). To be noted: NF-kB-bla ME-180 cells, beta-lactamase FRET ratio, 16 h; activation: stronger effect = higher value. The gist of the method:
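Stably transfected ME-180 line; NF-kB response element upstream of beta-lactamase. Treatment: compound or DMSO, 16 hr. Detection: fluorescent FRET substrate.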

Experiment [14] can be described thus: qHTS assay for environmental chemicals that activate the Aryl hydrocarbon Receptor (AhR) signaling pathway (AID 651777; active = well fitted curve in the direction sought with a large enough effect; an effect the other way counts as inactive or inconclusive; note: % of control where 0% means no effect; nearly all actives have a fitted effect of over 15% in size). The conditions noted are these: 1A2-DRE human hepatoma cells, luciferase, 24 h; activation: stronger effect = higher value. The gist of the method:
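1A2-DRE human hepatoma reporter line; 1,200 cells/well; cmpd or DMSO 24 h, 37 C/5% CO2; One-Glo 30 min RT; luciferase lum.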

For experiment [15], the target named is Peroxisome proliferator-activated receptor alpha (Homo sapiens) (UniProt Q07869). The experiment in a line: qHTS assay for small molecule agonists of the peroxisome proliferator-activated receptor alpha (PPARalpha) signaling pathway (AID 651778; active = well fitted curve in the direction sought with a large enough effect; an effect the other way counts as inactive or inconclusive; note: % of control where 0% means no effect). To be noted: PathHunter PPARalpha complementation, chemiluminescence, 6 h; max response: stronger effect = higher value. The gist of the method: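 Chemiluminescence from complemented enzyme reported PPARalpha activation in cells after 6 hr of compound treatment at 37 C. The detection reagent was incubated for 60 min at room temperature, and compounds were scored as agonists.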
Chain of Peroxisome proliferator-activated receptor alpha (Homo sapiens) (Q07869 whole entry, looked up): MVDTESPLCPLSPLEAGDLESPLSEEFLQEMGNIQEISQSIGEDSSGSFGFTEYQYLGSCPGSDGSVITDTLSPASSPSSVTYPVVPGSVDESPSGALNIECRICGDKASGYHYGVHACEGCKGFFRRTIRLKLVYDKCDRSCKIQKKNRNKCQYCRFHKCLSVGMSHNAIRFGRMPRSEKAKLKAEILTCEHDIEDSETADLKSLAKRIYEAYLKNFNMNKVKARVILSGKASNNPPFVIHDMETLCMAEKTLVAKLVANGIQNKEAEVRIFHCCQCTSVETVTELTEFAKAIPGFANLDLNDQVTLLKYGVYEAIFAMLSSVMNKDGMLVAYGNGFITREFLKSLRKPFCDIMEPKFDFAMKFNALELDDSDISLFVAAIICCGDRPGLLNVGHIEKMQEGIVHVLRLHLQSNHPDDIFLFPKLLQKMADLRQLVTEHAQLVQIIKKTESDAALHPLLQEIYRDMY

Experiment [16] is described as follows: qHTS assay for small molecule agonists of the antioxidant response element (ARE) signaling pathway measured by Nrf2-dependant transcriptional activity (AID 720636; active = well fitted curve in the direction sought with a large enough effect in the repeat runs; an effect the other way counts as inactive or inconclusive;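 note: HepG2 cells with an ARE-driven luciferase reporter; % of control where 0% means no effect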). The method in brief:
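Cells: ARE-luc HepG2 with Nrf2-responsive luciferase. Medium contained 1% dialyzed FBS. Compound exposure lasted 16 hr at 37 C and 5% CO2, followed by ONE-Glo luciferase detection.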

Experiment [17] is described as follows: qHTS assay for small molecule agonists of the antioxidant response element (ARE) signaling pathway measured by Nrf2-dependant transcriptional activity - cell viability counter screen (AID 720653; active = well fitted curve in the direction sought with a large enough effect in the repeat runs; an effect the other way counts as inactive or inconclusive; note: % is set by controls: 0 for no effect and ±100 for the full control effect). The conditions noted are these: ARE-bla HepG2 viability, CellTiter-Glo ATP luminescence, 16 h; max response: stronger effect = lower value. The gist of the method: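 Cytotoxicity counter screen: intracellular ATP quantified by CellTiter-Glo luminescence in the same ARE-bla HepG2 plates, after 16 h compound exposure and a 2 h beta-lactamase substrate step.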

Experiment [18] is described as follows: qHTS assay for cell viability of HEK293 cells (AID 743288; active = well fitted curve in the direction sought with a large enough effect; an effect the other way counts as inactive or inconclusive; note: % is set by controls: 0 for no effect and ±100 for the full control effect; nearly all actives have a fitted effect of over 50% in size). To be noted: ATP luminescence (CellTiter-Glo), 18 h; max response: stronger effect = lower value. The method in brief:
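The Tox21 protocol used parental HEK293 cells treated for 18 h at 37 C with compounds delivered by pintool; ATP-coupled luminescence after 30 min at room temperature gave viability.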

Experiment [19] is described as follows: qHTS assay for small molecule agonists of the antioxidant response element (ARE) signaling pathway (AID 651741; active = well fitted activation curve with a large enough effect in the signal ratio; the % refers to the signal ratio; note: % of control where 0% means no effect). The gist of the method: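 Seeding 2,000 ARE-bla HepG2 cells per well preceded a 5 h incubation at 37 C/5% CO2 and a 16 h compound exposure at 37 C. Beta-lactamase reporter activity was then quantified by fluorescence after 2 h with LiveBLAzer B/G FRET substrate.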

Experiment [20] can be described thus: qHTS assay for cell viability of the p53RE-bla HCT-116 cell line (AID 743292; active = well fitted curve in the direction sought with a large enough effect; an effect the other way counts as inactive or inconclusive; note: % is set by controls: 0 for no effect and ±100 for the full control effect; nearly all actives have a fitted effect of over 55% in size). The gist of the method:
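HCT-116 p53RE-bla cells seeded 4,000/well; 5 h at 37 C; compound (DMSO) added; 16 h at 37 C; CellTiter-Glo added, 30 min RT; luminescence read.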

The target of experiment [21] is Nuclear receptor subfamily 1 group I member 2 (Rattus norvegicus) (UniProt Q9R1A7). The experiment in a line: qHTS assay for small molecule activators of the rat pregnane X receptor (rPXR) signaling pathway (AID 651751; call rule not given here; note: 0% is about no effect). The conditions noted are these: rPXR reporter cells, luciferase (One-Glo), 24 h.
Chain of Nuclear receptor subfamily 1 group I member 2 (Rattus norvegicus) (Q9R1A7 whole entry, looked up): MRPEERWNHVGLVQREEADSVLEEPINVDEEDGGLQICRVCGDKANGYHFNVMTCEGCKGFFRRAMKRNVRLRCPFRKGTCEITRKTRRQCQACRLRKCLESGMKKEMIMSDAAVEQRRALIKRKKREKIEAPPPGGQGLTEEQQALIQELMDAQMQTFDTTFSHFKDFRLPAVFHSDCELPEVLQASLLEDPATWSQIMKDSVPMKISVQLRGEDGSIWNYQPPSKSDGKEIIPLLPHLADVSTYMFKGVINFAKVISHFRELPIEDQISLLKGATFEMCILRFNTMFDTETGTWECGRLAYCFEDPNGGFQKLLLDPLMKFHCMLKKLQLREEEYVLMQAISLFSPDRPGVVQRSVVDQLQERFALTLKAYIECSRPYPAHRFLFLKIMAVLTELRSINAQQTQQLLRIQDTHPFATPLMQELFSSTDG
The nature of experiment [22]: qHTS assay for small molecule activators of the human pregnane X receptor (PXR) signaling pathway (AID 720659; call rule not given here; note: 0% is about no effect).

The structures appear in SMILES notation. Records with an inconclusive call do not appear. The source made the active and inactive calls. Unless noted, calls come from the whole dose curve.

Chain of Vitamin D3 receptor (Homo sapiens) (P11473 whole entry, looked up): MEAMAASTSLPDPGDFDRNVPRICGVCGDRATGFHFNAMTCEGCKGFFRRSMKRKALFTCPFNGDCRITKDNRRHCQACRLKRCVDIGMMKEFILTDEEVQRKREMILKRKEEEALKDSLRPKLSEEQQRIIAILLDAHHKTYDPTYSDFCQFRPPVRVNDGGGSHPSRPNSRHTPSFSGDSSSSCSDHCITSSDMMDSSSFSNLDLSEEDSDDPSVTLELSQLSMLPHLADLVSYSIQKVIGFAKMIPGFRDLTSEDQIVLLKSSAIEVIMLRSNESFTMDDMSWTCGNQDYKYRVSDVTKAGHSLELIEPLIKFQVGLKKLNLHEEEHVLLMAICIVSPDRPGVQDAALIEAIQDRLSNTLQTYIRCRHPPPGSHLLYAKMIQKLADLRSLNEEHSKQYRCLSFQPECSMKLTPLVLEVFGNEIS
Chain of Glucocorticoid receptor (Homo sapiens) (P04150 whole entry, looked up): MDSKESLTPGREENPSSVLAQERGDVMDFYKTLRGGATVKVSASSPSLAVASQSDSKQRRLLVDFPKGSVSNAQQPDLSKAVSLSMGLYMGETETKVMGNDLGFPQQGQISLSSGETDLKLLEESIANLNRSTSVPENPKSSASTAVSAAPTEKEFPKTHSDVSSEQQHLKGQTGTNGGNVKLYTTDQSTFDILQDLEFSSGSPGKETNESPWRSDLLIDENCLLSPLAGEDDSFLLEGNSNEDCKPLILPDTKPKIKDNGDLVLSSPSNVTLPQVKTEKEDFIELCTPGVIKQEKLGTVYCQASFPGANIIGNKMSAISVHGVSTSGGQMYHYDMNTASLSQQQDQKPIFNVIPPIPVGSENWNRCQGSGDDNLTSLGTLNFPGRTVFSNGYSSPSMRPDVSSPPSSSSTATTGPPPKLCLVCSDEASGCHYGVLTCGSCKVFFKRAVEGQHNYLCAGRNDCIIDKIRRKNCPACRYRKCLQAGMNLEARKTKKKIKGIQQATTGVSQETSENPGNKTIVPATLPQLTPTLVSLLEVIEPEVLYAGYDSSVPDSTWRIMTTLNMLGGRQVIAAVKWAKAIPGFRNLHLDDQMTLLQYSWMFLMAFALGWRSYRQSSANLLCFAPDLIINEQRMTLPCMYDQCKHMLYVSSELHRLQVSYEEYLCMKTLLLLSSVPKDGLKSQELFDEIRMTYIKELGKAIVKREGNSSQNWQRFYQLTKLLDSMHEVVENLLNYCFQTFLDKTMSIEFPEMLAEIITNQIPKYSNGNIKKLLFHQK
Chain of Thyroid hormone receptor beta (Homo sapiens) (P10828 whole entry, looked up): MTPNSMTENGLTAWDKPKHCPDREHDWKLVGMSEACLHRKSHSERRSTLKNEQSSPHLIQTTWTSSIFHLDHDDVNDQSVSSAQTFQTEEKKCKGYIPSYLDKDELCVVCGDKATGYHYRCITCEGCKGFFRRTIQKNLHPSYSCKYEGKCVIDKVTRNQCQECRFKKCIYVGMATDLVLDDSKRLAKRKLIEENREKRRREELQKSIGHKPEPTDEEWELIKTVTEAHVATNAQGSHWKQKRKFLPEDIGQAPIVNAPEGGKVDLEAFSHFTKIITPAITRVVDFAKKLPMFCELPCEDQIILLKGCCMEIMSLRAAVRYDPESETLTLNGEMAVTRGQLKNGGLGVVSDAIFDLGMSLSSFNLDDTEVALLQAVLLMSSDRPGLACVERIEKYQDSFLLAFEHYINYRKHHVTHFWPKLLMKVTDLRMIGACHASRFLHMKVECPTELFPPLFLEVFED

In the case of `C#CC(C)(C)NC(=O)c1cc(Cl)cc(Cl)c1`, the activation was -9.44% (inactive) in experiment [1], -3.76% (inactive) in experiment [12], -1.42% (inactive) in experiment [13] and -1.14% (inactive) in experiment [14]. The Potency entry in experiment [2], in experiment [4], in experiment [7], in experiment [8] and in [16] was “inactive” each time. Further, the call in [3] and in experiment [5] was inactive. Moreover, the max response in experiment [6] was -7.53%; in [9], -11.2%; in experiment [10], -9.81% (inactive); in experiment [15], 7.64% (inactive); in [17] it was 4.89% (inactive); in [18], 5.07% (inactive). The activity change % (negative = inhibition) in experiment [11] was 3.53% (inactive).
As to `CC(C)(C)OOC(C)(C)CCC(C)(C)OOC(C)(C)C`, the Potency result in experiment [2], in [4], in [7], in [8], in experiment [19] and in experiment [16] was “inactive” throughout. For the same molecule, in experiment [20], the Potency entry was “inactive”. Also, the result in [5] and in experiment [22] was inactive. For the same molecule, the max response was -2.41% in experiment [6]; -4.8% in [9]; -1.22% (inactive) in experiment [10]; 0.675% (inactive) in experiment [15]; -14% (inactive) in experiment [17]; 0.0033% (inactive) in [18]. In addition, in experiment [21], the max response was -1.16% (inactive). Further, in [12], the activation is 2.86% (inactive).
In the case of `O=Cc1c(Cl)cccc1Cl`, the outcome in [3] was inactive.
